Source: the supplement of paper PMC6555819

Columns and labels:
Test in all cases: PBM binding z-score (relative to random genomic background probes); higher = stronger binding; sequences stand for … in GC…GCGATTGACAGCGTAGAATGAAGG
[1] = system: PPARg:RXRa DBDmut IVT, anti-RXR (DBD mutation: RXRa K156A/R161A, NR concentration 270 nM, RXRa partner concentration 90 nM)
Method in brief: (§1)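 Each nuclear receptor dimer, without ligand, was incubated for 1 h on custom Agilent 4×180K protein-binding microarrays. Binding was detected with antibodies against each partner (one per run), and scanned fluorescence was regression-normalized. The binding z-scores are referenced to random human genomic background probes.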

[2] = system: PPARg:RXRa IVT, anti-PPARg (NR concentration 270 nM, RXRa partner concentration 90 nM)
Method in brief: as §1

[3] = system: PPARg DBDmut:RXRa IVT, anti-PPARg (DBD mutation: PPARg1 K132A/R137A, NR concentration 270 nM, RXRa partner concentration 90 nM)
Method in brief: as §1

[4] = system: PPARg DBDmut IVT, anti-PPARg (DBD mutation: PPARg1 K132A/R137A, NR concentration 270 nM)
Method in brief: as §1

[5] = system: PPARg homodimer (NR concentration 180 nM)
Method in brief: as §1

[6] = system: PXR:RXRa (NR concentration 270 nM, RXRa partner concentration 90 nM)
Method in brief: as §1

[7] = system: PXR homodimer (NR concentration 270 nM)
Method in brief: as §1

[8] = system: RARa:RXR (NR concentration 270 nM, RXRa partner concentration 90 nM)
Method in brief: as §1

[9] = system: RARa homodimer (NR concentration 270 nM)
Method in brief: as §1

[10] = system: RARb:RXRa (NR concentration 270 nM, RXRa partner concentration 90 nM)
Method in brief: as §1

Sequence	PBM binding z-score [1]	PBM binding z-score [2]	PBM binding z-score [3]	PBM binding z-score [4]	PBM binding z-score [5]	PBM binding z-score [6]	PBM binding z-score [7]	PBM binding z-score [8]	PBM binding z-score [9]	PBM binding z-score [10]
TTACCAAGGTGAGGGTCGTTGATCCCTCTGTAGA	1.3	2.21	-0.596	-0.428	0.109	0.865	-0.63	1.36	-0.812	1.45
ATCTCTAGATAAAAGTTCAGTGAATCCCGAGGAT	-0.00193	0.486	1.04	0.904	1.13	1.57	1.32	0.986	0.594	2.13
GGAACGAGGGCATTCGAGTTGATAACATGGCGAT	2.75	2.1	0.243	0.0771	0.605	4.02	1.36	0.915	-0.696	1.68
CCTGCTAGGTCATGGTCAGCTTATCTACAGTATG	4.34	3.48	0.0412	-0.178	1.32	1.35	-0.301	2.36	0.172	3.81
CGAACTTGGTCATCCAGGACAGTGAATACATTGA	1.09	1.08	0.648	0.367	-0.34	0.166	0.269	0.326	-0.093	1.23
ATACCACGGTGATCGTGAGGTCGTTGATACTAAC	-0.0691	0.808	0.255	0.824	0.823	1.6	0.891	1.57	0.137	0.885
TAGCCTAGCTCAGATCGGGCCAGTATACGCTATA	-0.922	-0.645	-0.837	-1.92	-1.79	-1.09	-1.09	-1.21	-1.25	-1.89
GCATATAGGTCATACAAGGTGAAAGTCCGATTGT	6.81	7.41	3.79	2.08	2.85	4.68	0.812	4.41	1.09	4.29
TAGCCTAGGTCATGCGGGCCAGAATAGTGTCGGC	1.69	2.9	-0.0114	-0.646	0.886	1.66	-0.503	2.58	-0.8	3.83
ACAGACAGGTGATGAAGGTAACTCAGGCTATCAT	0.422	0.692	0.619	0.238	0.146	-0.153	0.282	0.117	0.425	0.236
TCTATTTGTTGAAGGGCAACCGACGAGTCCGTTT	2.54	1.08	1.34	1.56	1.38	1	1.16	0.596	2.02	1.68
TCTGATAGGTCAACGATGGTCAGCTAATCTGCTA	3.63	3.48	0.759	0.735	2.17	3.01	-0.308	3.7	1.12	4.44
ATCTCTAGGTAACTAGTTCAGTGAAAGAGAGGAC	2.81	2.6	1.49	0.893	0.154	0.527	0.481	0.382	0.388	0.464
AGAATGAGGTTATTAAGTTCAGGGAATTGCGGTC	2.87	2.49	1.24	0.465	1.36	5.65	13.8	2.88	0.854	2.35
TCTAGCAGGCCAGAGGGTCACTCGAGAGGTACGG	0.838	0.906	-0.167	-1.13	0.221	1.24	-0.669	2.4	-0.335	2.19
TCTAGATGGTCACGGAGGTCACACACGACGGGTA	2.1	3.58	1.44	1.08	4.17	4.87	2.07	5.06	1.56	3.9
TCTCGTAGATCAATAGAGGTTAAGAAAGTGCGCT	1.66	0.219	0.246	0.204	0.0307	3.08	0.105	1.6	0.0805	0.751
TCGAGTAGGTTACCAATGTGGCATTCAGCTTTCT	3.64	2.82	-0.0688	-0.478	-0.26	0.165	-0.485	0.147	-1.11	0.736
CCTACTGGGCCATTTAGAGGTCATTGATCATATG	3.95	4.32	0.156	0.0335	2.07	4.7	2.25	4.46	0.647	2.89
CGTCCGAGGTCAGCAGGTCAGTGAAAGCGACGTG	3.37	4.16	0.747	0.472	4.76	4.43	0.531	5.55	1.59	5.15
CCTTATGGGTCACTGACAGGTTATAGCATTTGGA	5.9	6.16	0.901	0.187	2.16	2.86	0.162	3.89	0.956	3.8
TCATATAGGTAATACACGTGAAAGTCGGCATCTA	3.9	2.2	1.1	1.42	1.33	0.683	0.547	0.919	1.56	0.414
